Tests used:
Assay in all cases: DAPPL (digital affinity profiling via proximity ligation, sequencing); 10 mM Tris-HCl pH 7.5, 50 mM NaCl, 1 mM DTT, 4% glycerol, room temperature, 30 min; GST-TFs on glutathione beads, 16-mer random dsDNA library, 0.1% formaldehyde crosslink after washing; high values mean tight binding
Settings in all cases: protein: recombinant; tags: N-terminal GST; dsDNA, one strand shown
FLI1 = biological target: T1, FLI1 (Homo sapiens, UniProt Q01543 1-452)
T1 sequence: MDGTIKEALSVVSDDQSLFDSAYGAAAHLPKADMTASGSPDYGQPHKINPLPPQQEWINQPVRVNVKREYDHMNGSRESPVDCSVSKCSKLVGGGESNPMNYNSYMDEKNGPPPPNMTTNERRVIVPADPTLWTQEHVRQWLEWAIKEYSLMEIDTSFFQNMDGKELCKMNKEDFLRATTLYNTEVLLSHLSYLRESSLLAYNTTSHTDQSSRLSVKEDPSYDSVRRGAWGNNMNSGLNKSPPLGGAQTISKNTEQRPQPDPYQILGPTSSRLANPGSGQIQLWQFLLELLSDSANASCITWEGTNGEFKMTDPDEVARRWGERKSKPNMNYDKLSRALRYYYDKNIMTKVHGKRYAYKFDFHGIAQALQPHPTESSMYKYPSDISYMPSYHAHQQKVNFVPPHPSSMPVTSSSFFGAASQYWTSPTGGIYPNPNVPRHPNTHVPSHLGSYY
Procedure, shortened: (§1)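 Binding signal is defined as a hexamer's read frequency for one factor over its frequency for the tag-only sample. To obtain reads, GST-fused human transcription factors were expressed in yeast, captured on glutathione beads, barcoded with DNA and pooled with that sample. Pools met 200 nmole of a 16-mer random double-stranded DNA library in Tris/NaCl/DTT/glycerol buffer for 30 min at room temperature before washing, 0.1% formaldehyde crosslinking, proximity ligation (BsaI/T4 ligase, 1 h, 37 °C), PCR and Illumina NextSeq500 sequencing.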

ELK1 = biological target: T2, ELK1 (Homo sapiens, UniProt P19419 1-428)
T2 sequence: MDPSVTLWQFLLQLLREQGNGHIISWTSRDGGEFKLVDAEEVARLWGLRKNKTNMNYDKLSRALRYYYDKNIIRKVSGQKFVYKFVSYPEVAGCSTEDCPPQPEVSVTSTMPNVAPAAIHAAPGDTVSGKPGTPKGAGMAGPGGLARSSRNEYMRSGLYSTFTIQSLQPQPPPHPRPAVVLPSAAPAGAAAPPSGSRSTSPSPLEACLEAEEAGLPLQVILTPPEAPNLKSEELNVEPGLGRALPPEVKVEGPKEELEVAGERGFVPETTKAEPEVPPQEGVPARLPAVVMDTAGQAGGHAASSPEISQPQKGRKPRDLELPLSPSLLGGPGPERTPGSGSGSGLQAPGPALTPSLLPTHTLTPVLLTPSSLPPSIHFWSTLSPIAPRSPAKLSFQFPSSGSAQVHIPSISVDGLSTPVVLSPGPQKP
Procedure, shortened: as §1

GABPA = biological target: T3, GABPA (Homo sapiens, UniProt Q06546 1-454)
T3 sequence: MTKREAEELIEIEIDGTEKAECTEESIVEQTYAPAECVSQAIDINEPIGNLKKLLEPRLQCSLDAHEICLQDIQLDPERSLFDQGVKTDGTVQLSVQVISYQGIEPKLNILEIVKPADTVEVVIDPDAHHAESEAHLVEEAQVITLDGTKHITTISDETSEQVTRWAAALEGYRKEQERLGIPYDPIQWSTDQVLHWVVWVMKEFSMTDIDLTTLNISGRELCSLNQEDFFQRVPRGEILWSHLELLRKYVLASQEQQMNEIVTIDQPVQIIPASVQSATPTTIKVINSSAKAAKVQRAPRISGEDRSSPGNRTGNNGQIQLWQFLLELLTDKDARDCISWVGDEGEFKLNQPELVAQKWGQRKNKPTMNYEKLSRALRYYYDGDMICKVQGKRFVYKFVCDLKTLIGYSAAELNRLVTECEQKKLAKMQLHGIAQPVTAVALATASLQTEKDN
Procedure, shortened: as §1

ERG = biological target: T4, ERG (Homo sapiens, UniProt P11308 1-479)
T4 sequence: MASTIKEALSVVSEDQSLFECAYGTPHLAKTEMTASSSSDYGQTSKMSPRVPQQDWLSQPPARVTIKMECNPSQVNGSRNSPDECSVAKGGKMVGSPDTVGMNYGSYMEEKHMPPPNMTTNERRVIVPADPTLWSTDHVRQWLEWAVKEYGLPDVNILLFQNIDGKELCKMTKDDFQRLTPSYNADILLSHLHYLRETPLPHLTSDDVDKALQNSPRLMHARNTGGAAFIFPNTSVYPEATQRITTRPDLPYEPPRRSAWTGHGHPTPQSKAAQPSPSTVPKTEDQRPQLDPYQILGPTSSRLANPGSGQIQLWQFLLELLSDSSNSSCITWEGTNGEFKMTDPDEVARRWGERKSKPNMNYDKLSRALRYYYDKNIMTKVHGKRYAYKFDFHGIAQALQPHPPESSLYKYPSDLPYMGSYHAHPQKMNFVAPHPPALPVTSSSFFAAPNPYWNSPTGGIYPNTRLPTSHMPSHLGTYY
Procedure, shortened: as §1

ELF1 = ELF1 (Homo sapiens, UniProt P32519 1-619)
Procedure, shortened: as §1

EHF = biological target: T5, EHF (Homo sapiens, UniProt Q9NZC4 1-300)
T5 sequence: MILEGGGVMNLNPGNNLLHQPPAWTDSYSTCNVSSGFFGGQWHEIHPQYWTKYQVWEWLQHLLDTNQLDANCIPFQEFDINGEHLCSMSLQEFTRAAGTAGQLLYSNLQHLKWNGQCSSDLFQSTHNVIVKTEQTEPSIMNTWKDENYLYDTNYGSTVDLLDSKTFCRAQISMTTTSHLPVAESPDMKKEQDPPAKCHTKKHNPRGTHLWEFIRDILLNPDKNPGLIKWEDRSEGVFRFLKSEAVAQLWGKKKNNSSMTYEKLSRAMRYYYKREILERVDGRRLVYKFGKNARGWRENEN
Procedure, shortened: as §1

SPI1 = SPI1 (Homo sapiens, UniProt P17947 1-270)
Procedure, shortened: as §1

SPIB = SPIB (Homo sapiens, UniProt Q01892 1-262)
Procedure, shortened: as §1

ELK3 = biological target: T6, ELK3 (Homo sapiens, UniProt P41970 1-407)
T6 sequence: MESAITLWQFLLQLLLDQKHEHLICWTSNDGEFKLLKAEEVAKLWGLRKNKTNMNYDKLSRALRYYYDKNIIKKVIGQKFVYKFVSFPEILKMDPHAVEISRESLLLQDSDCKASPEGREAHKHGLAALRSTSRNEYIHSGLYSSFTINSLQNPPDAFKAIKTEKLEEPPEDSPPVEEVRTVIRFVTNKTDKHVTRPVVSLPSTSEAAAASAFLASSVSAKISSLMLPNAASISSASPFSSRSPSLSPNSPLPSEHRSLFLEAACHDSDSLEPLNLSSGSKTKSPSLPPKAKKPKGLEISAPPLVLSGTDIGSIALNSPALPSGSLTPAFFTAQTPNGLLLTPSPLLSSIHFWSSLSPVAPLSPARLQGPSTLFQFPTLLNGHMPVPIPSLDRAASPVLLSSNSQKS
Procedure, shortened: as §1

FEV = biological target: T7, FEV (Homo sapiens, UniProt Q99581 1-238)
T7 sequence: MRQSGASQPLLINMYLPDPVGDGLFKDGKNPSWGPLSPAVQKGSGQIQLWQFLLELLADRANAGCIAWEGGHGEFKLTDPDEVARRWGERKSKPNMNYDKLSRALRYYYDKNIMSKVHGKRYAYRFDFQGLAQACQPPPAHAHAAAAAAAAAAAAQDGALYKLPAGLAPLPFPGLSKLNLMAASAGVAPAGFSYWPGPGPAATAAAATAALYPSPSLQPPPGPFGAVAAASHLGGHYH
Procedure, shortened: as §1

ETV5 = ETV5 (Homo sapiens, UniProt P41161 1-510)
Procedure, shortened: as §1

SPIC = biological target: T8, SPIC (Homo sapiens, UniProt Q8N5J4 1-248)
T8 sequence: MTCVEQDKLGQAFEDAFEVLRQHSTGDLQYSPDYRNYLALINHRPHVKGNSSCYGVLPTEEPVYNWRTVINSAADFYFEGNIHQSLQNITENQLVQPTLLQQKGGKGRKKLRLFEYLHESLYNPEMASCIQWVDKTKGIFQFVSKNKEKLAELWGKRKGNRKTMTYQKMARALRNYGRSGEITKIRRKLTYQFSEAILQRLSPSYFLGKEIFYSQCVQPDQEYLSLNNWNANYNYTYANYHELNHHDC
Procedure, shortened: as §1

ELF4 = ELF4 (Homo sapiens, UniProt Q99607 1-663)
Procedure, shortened: as §1

ELK4 = biological target: T9, ELK4 (Homo sapiens, UniProt P28324-2 1-405)
T9 sequence: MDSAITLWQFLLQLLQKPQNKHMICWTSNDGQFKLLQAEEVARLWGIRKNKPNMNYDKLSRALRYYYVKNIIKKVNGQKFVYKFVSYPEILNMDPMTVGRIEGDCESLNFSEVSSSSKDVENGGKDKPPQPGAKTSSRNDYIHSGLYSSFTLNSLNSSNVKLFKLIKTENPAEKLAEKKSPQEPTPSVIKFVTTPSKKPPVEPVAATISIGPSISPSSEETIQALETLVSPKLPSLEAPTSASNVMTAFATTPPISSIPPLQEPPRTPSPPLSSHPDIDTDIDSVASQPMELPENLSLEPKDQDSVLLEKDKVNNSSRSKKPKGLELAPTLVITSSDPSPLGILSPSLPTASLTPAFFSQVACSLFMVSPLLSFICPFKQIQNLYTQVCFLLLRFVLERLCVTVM
Procedure, shortened: as §1

ELF3 = biological target: T10, ELF3 (Homo sapiens, UniProt P78545 1-371)
T10 sequence: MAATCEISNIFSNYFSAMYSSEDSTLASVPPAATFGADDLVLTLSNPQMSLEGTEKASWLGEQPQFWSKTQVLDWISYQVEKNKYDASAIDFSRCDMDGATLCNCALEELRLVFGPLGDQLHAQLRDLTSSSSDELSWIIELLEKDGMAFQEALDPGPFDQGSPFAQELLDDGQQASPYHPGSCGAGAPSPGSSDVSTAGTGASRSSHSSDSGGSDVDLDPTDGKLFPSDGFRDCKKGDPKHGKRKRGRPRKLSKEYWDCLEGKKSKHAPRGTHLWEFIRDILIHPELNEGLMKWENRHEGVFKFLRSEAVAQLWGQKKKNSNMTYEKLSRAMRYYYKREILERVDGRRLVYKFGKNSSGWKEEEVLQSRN
Procedure, shortened: as §1

ETV1 = ETV1 (Homo sapiens, UniProt P50549 1-477)
Procedure, shortened: as §1

ELF1, sequence (P32519 whole entry): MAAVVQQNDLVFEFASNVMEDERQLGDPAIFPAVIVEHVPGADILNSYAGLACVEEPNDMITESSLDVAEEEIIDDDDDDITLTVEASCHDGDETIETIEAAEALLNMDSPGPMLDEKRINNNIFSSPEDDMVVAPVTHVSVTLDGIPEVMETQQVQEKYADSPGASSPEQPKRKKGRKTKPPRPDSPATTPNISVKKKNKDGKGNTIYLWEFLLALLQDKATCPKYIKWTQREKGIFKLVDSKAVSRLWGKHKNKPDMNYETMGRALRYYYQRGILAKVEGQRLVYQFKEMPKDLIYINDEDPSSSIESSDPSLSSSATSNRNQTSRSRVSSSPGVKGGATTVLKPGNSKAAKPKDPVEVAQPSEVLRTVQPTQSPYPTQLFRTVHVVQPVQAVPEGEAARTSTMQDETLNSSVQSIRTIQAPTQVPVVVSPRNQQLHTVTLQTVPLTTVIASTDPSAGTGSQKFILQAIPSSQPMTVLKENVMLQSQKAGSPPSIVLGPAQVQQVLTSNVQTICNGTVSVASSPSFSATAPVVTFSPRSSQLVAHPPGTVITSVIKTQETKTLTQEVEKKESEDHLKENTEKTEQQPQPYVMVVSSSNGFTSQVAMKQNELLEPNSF
ETV5, sequence (P41161 whole entry): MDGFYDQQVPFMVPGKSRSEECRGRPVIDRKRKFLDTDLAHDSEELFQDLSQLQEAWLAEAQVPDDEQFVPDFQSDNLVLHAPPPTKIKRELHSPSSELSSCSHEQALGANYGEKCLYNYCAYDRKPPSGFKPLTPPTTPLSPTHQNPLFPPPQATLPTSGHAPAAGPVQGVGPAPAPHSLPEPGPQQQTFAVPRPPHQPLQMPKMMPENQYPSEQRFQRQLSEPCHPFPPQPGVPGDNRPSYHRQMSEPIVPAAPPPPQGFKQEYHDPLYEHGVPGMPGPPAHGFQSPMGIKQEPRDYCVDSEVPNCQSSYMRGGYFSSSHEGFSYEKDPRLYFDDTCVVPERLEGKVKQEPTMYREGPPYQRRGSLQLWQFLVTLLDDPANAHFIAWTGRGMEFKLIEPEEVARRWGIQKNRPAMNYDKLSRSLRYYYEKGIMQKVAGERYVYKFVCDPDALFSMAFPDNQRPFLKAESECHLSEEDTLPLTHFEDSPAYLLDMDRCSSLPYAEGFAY
ETV1, sequence (P50549 whole entry): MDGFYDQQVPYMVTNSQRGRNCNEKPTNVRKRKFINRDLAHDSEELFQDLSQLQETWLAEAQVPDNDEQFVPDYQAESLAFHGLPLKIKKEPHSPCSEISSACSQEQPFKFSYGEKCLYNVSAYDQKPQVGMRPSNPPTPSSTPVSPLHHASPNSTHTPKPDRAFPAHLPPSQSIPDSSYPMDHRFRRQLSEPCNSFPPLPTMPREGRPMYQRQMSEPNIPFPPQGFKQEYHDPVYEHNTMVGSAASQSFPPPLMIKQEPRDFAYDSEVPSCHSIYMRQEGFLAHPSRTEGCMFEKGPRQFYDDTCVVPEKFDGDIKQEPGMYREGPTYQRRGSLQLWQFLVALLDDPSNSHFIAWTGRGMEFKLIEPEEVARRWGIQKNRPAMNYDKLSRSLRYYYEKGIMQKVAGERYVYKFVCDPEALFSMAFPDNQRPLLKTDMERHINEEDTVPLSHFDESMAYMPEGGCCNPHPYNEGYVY
ELF4, sequence (Q99607 whole entry): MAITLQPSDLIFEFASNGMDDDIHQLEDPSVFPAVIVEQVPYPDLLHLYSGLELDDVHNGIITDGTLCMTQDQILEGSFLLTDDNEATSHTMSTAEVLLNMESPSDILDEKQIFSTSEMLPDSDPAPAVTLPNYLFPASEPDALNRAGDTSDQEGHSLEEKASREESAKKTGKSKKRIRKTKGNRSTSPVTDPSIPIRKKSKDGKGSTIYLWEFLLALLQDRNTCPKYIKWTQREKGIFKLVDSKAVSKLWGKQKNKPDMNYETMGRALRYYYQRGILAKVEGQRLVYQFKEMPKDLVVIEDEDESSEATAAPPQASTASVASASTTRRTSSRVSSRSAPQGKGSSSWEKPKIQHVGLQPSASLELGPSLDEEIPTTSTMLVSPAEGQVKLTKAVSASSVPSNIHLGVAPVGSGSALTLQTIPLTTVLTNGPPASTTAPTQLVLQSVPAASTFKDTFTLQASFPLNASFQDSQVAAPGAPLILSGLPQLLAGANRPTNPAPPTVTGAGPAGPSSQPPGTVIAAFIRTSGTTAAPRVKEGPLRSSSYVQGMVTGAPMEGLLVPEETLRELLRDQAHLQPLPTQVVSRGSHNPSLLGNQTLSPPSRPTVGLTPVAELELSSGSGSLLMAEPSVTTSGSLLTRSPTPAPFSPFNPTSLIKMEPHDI
SPIB, sequence (Q01892 whole entry): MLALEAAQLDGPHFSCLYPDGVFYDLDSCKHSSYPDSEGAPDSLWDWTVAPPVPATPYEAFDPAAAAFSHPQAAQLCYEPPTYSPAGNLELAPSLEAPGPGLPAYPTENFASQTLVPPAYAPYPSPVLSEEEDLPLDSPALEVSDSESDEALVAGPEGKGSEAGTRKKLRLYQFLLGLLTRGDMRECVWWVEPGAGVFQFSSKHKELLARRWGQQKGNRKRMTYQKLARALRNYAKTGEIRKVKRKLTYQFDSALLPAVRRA

Which results are given for GCCAAT?
binding signal (FLI1): 1.1 fold enrichment (6-mer frequency, TF over GST control); binding signal (ELK1): 1.02 fold enrichment (6-mer frequency, TF over GST control); binding signal (GABPA): 1.05 fold enrichment (6-mer frequency, TF over GST control); binding signal (ERG): 1 fold enrichment (6-mer frequency, TF over GST control); binding signal (ELF1): 1.04 fold enrichment (6-mer frequency, TF over GST control); binding signal (EHF): 1.03 fold enrichment (6-mer frequency, TF over GST control); binding signal (SPI1): 1.01 fold enrichment (6-mer frequency, TF over GST control); binding signal (SPIB): 1.07 fold enrichment (6-mer frequency, TF over GST control); binding signal (ELK3): 1.11 fold enrichment (6-mer frequency, TF over GST control); binding signal (FEV): 1.03 fold enrichment (6-mer frequency, TF over GST control); binding signal (ETV5): 1.09 fold enrichment (6-mer frequency, TF over GST control); binding signal (SPIC): 1.05 fold enrichment (6-mer frequency, TF over GST control); binding signal (ELF4): 1.12 fold enrichment (6-mer frequency, TF over GST control); binding signal (ELK4): 1.01 fold enrichment (6-mer frequency, TF over GST control); binding signal (ELF3): 1.2 fold enrichment (6-mer frequency, TF over GST control); binding signal (ETV1): 1.13 fold enrichment (6-mer frequency, TF over GST control)

How did the binding signal (FLI1) turn out when GTACTC was run?
The binding signal was 1.06 fold enrichment (6-mer frequency, TF over GST control).

And the binding signal (ELK1)?
The binding signal was 1.09 fold enrichment (6-mer frequency, TF over GST control).

And the binding signal (GABPA)?
Its binding signal is 1.16 fold enrichment (6-mer frequency, TF over GST control).

What about the binding signal (ERG) of the same sequence?
Its binding signal is 1.09 fold enrichment (6-mer frequency, TF over GST control).

What about the binding signal (ELF1) of the same sequence?
Its binding signal is 1.16 fold enrichment (6-mer frequency, TF over GST control).

And the binding signal (EHF)?
Its binding signal is 1.08 fold enrichment (6-mer frequency, TF over GST control).

What about the binding signal (SPI1) of the same sequence?
Its binding signal is 1.01 fold enrichment (6-mer frequency, TF over GST control).

And the binding signal (ELK3)?
The binding signal was 1.18 fold enrichment (6-mer frequency, TF over GST control).

What about the binding signal (FEV) of the same sequence?
The binding signal was 1.11 fold enrichment (6-mer frequency, TF over GST control).

What about the binding signal (ETV5) of the same sequence?
Its binding signal is 1.19 fold enrichment (6-mer frequency, TF over GST control).

What about the binding signal (SPIC) of the same sequence?
Its binding signal is 1.06 fold enrichment (6-mer frequency, TF over GST control).

And the binding signal (ELF4)?
Its binding signal is 1.12 fold enrichment (6-mer frequency, TF over GST control).

And the binding signal (ELK4)?
The binding signal was 1.03 fold enrichment (6-mer frequency, TF over GST control).

And the binding signal (ELF3)?
The binding signal was 1.07 fold enrichment (6-mer frequency, TF over GST control).

And the binding signal (ETV1)?
Its binding signal is 1.1 fold enrichment (6-mer frequency, TF over GST control).
